Results reported in PubChem BioAssay (NCI).
Compounds without any hit were thinned out: in the full panel of roughly 83,000, 20% have a hit.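 Plates (96-well) were seeded with cells, treated with compound at one concentration, and incubated for 48 hours before percent growth was determined.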 Calls of active or inactive are those of the source. Rule for the calls: active = growth percent below 10; inactive = the rest.

Tests used:
Assay in all cases: NCI-60 one-dose screen, 48 h (100 = growth as untreated, 0 = no growth, -100 = all killed)
Conditions in all cases: 10 µM unless noted
SR leukemia = system: SR leukemia
RPMI-8226 leukemia = system: RPMI-8226 leukemia
OVCAR-8 ovarian = system: OVCAR-8 ovarian
OVCAR-5 ovarian = system: OVCAR-5 ovarian
OVCAR-4 ovarian = system: OVCAR-4 ovarian
SK-OV-3 ovarian = system: SK-OV-3 ovarian
IGROV1 ovarian = system: IGROV1 ovarian
OVCAR-3 ovarian = system: OVCAR-3 ovarian
HS 578T breast = system: HS 578T breast
NCI/ADR-RES ovarian = system: NCI/ADR-RES ovarian
T-47D breast = system: T-47D breast
BT-549 breast = system: BT-549 breast
MDA-MB-435 melanoma = system: MDA-MB-435 melanoma
SW-620 colon = system: SW-620 colon
MCF7 breast = system: MCF7 breast
HCT-116 colon = system: HCT-116 colon
HCC-2998 colon = system: HCC-2998 colon
KM12 colon = system: KM12 colon

Measured: growth

COC(=O)CC[C@H](C)[C@H]1CC[C@H]2[C@@H]3CC[C@@H]4CC5(CC[C@]4(C)[C@H]3CC(=O)[C@]12C)Nc1ccccc1NC5=NC(C)(C)C (stereo not given in full)
inactive: SR leukemia 50% | RPMI-8226 leukemia 58.4% | OVCAR-8 ovarian 87.5% | OVCAR-5 ovarian 89.1% | OVCAR-4 ovarian 57.5% | SK-OV-3 ovarian 97% | IGROV1 ovarian 93.8% | OVCAR-3 ovarian 76% | HS 578T breast 88.7% | NCI/ADR-RES ovarian 94.9% | T-47D breast 82.3% | BT-549 breast 95.4% | MDA-MB-435 melanoma 85.1% | SW-620 colon 69.7% | MCF7 breast 58.5% | HCT-116 colon 28.3% | HCC-2998 colon 107%

N#C/C(=C\c1c(-c2ccccc2)[nH]c2ccccc12)C(N)=O
active: SR leukemia 9.47%
inactive: RPMI-8226 leukemia 46.2% | OVCAR-8 ovarian 102% | OVCAR-5 ovarian 107% | OVCAR-4 ovarian 62.5% | SK-OV-3 ovarian 93% | IGROV1 ovarian 77.1% | OVCAR-3 ovarian 81.2% | HS 578T breast 76.5% | NCI/ADR-RES ovarian 77.6% | T-47D breast 83.7% | BT-549 breast 95.6% | MDA-MB-435 melanoma 15.7% | SW-620 colon 56.9% | MCF7 breast 50.4% | HCT-116 colon 76.9% | HCC-2998 colon 78.9%

Cc1cccc(CNc2c3ccccc3nc3ccccc23)c1
inactive: OVCAR-8 ovarian 20.3% | OVCAR-5 ovarian 35.8% | OVCAR-4 ovarian 27.9% | SK-OV-3 ovarian 45.3% | IGROV1 ovarian 19.5% | OVCAR-3 ovarian 30.8% | HS 578T breast 30.3% | NCI/ADR-RES ovarian 25.7% | T-47D breast 25.3% | BT-549 breast 67.3% | MDA-MB-435 melanoma 29.1% | SW-620 colon 17.2% | KM12 colon 25.6%
active: SR leukemia -2.88% | RPMI-8226 leukemia -20.4% | MCF7 breast 6.23% | HCT-116 colon 9.81% | HCC-2998 colon 3.58%

O=C(CN1CCCCC1)Nc1nc(-c2cc3ccccc3oc2=O)cs1
inactive: SR leukemia 89.5% | RPMI-8226 leukemia 106% | OVCAR-8 ovarian 98.3% | OVCAR-5 ovarian 104% | OVCAR-4 ovarian 95.3% | SK-OV-3 ovarian 119% | IGROV1 ovarian 92.9% | OVCAR-3 ovarian 111% | HS 578T breast 93.3% | NCI/ADR-RES ovarian 101% | T-47D breast 87.7% | BT-549 breast 100% | MDA-MB-435 melanoma 104% | SW-620 colon 99.2% | MCF7 breast 88.7% | HCT-116 colon 101% | HCC-2998 colon 104%

Nc1nc2ccc(-c3nc4ccc5[nH]ncc5c4c4c3CCCC4)cc2s1
inactive: SR leukemia 95.9% | RPMI-8226 leukemia 115% | OVCAR-8 ovarian 100% | OVCAR-5 ovarian 105% | OVCAR-4 ovarian 107% | SK-OV-3 ovarian 94.4% | IGROV1 ovarian 102% | OVCAR-3 ovarian 110% | HS 578T breast 99.7% | NCI/ADR-RES ovarian 103% | T-47D breast 110% | BT-549 breast 106% | MDA-MB-435 melanoma 111% | SW-620 colon 106% | MCF7 breast 97.7% | HCT-116 colon 91.8% | HCC-2998 colon 107% | KM12 colon 101%

CCN(CC)S(=O)(=O)c1ccc(S(=O)(=O)N2CCC[C@@H](C(=O)N3CCN(c4nc(C(C)C)no4)CC3)C2)cc1
inactive: SR leukemia 31.6% | RPMI-8226 leukemia 54.8% | OVCAR-8 ovarian 61.3% | OVCAR-5 ovarian 102% | OVCAR-4 ovarian 30.8% | SK-OV-3 ovarian 87.3% | IGROV1 ovarian 86.2% | OVCAR-3 ovarian 75.6% | HS 578T breast 82.8% | NCI/ADR-RES ovarian 58.9% | T-47D breast 43.1% | BT-549 breast 62.9% | MDA-MB-435 melanoma 55.7% | SW-620 colon 79.5% | MCF7 breast 50.7% | HCT-116 colon 51.8% | HCC-2998 colon 78.7%

Cc1ccc(NC(=O)Cn2cc(CN3CCN(c4ccnc5cc(Cl)ccc45)CC3)nn2)cc1
inactive: SR leukemia 60.2% | RPMI-8226 leukemia 64.7% | OVCAR-8 ovarian 89.8% | OVCAR-5 ovarian 95.5% | OVCAR-4 ovarian 76.6% | SK-OV-3 ovarian 68.4% | IGROV1 ovarian 91.1% | OVCAR-3 ovarian 91.3% | HS 578T breast 83.2% | NCI/ADR-RES ovarian 89.1% | T-47D breast 86.5% | BT-549 breast 81.5% | MDA-MB-435 melanoma 94.5% | SW-620 colon 88.6% | MCF7 breast 79.4% | HCT-116 colon 96.9% | HCC-2998 colon 97.3% | KM12 colon 85.8%

O=C(c1ccccc1)c1ccc(C2CCCCC2)cc1
inactive: SR leukemia 107% | RPMI-8226 leukemia 95.6% | OVCAR-8 ovarian 97.8% | OVCAR-5 ovarian 95.4% | OVCAR-4 ovarian 95.2% | SK-OV-3 ovarian 91.6% | IGROV1 ovarian 100% | OVCAR-3 ovarian 98.7% | HS 578T breast 103% | NCI/ADR-RES ovarian 99.7% | T-47D breast 85.7% | BT-549 breast 115% | MDA-MB-435 melanoma 99.8% | SW-620 colon 93.4% | MCF7 breast 95.7% | HCT-116 colon 83.8% | HCC-2998 colon 107% | KM12 colon 103%

COc1cc(-c2nccc3[nH]c(-c4ccc5cc[nH]c5c4)nc23)cc(OC)c1OC
inactive: OVCAR-8 ovarian 12.4% | OVCAR-5 ovarian 41.5% | OVCAR-4 ovarian 39.3% | IGROV1 ovarian 29.5% | HS 578T breast 31.1% | NCI/ADR-RES ovarian 12.7% | T-47D breast 30.5% | BT-549 breast 18.4%
active: SR leukemia -4.95% | RPMI-8226 leukemia -43% | SK-OV-3 ovarian 1.3% | OVCAR-3 ovarian 2.2% | MDA-MB-435 melanoma 5.17% | SW-620 colon -15.6% | MCF7 breast 2.12% | HCT-116 colon 4.37% | HCC-2998 colon -19.2% | KM12 colon 3.62%

CCN(CC)Cc1cc(C=C2C(=O)NC(=S)NC2=O)cc(OC)c1O
inactive: SR leukemia 109% | RPMI-8226 leukemia 110% | OVCAR-8 ovarian 113% | OVCAR-5 ovarian 104% | OVCAR-4 ovarian 122% | SK-OV-3 ovarian 111% | IGROV1 ovarian 112% | OVCAR-3 ovarian 114% | HS 578T breast 103% | NCI/ADR-RES ovarian 110% | T-47D breast 114% | BT-549 breast 110% | MDA-MB-435 melanoma 105% | SW-620 colon 107% | MCF7 breast 97.6% | HCT-116 colon 114% | HCC-2998 colon 118% | KM12 colon 111%

N#Cc1c(-c2ccccc2)cc(-c2ccccc2)n(CCCC(=O)Nc2ccccc2N)c1=O
inactive: SR leukemia 22.4% | RPMI-8226 leukemia 48.9% | OVCAR-8 ovarian 69.1% | OVCAR-5 ovarian 95% | OVCAR-4 ovarian 91.9% | SK-OV-3 ovarian 95.6% | IGROV1 ovarian 51.7% | OVCAR-3 ovarian 26.2% | HS 578T breast 43.5% | NCI/ADR-RES ovarian 39.5% | T-47D breast 64.1% | BT-549 breast 55.4% | SW-620 colon 35% | MCF7 breast 36% | HCT-116 colon 45% | HCC-2998 colon 85.7%
active: MDA-MB-435 melanoma -15.6%

CCN(CC)CCn1c2ccc(OC)cc2c2sc3cc(OC)ccc3c(=O)c21
active: SR leukemia 1.43% | SW-620 colon 8.87% | MCF7 breast 4.61% | HCT-116 colon 4.6%
inactive: RPMI-8226 leukemia 11.8% | OVCAR-8 ovarian 30% | OVCAR-5 ovarian 37.1% | OVCAR-4 ovarian 37.7% | SK-OV-3 ovarian 56.5% | IGROV1 ovarian 14.5% | OVCAR-3 ovarian 31.5% | HS 578T breast 46.1% | NCI/ADR-RES ovarian 23% | T-47D breast 48.5% | BT-549 breast 61.7% | MDA-MB-435 melanoma 35.7% | HCC-2998 colon 35.7%

CCn1c(SCC(=O)N/N=C(\C)c2ccc(Cl)cc2)nc2c1c(=O)n(C)c(=O)n2C
inactive: SR leukemia 93.4% | RPMI-8226 leukemia 103% | OVCAR-8 ovarian 99.9% | OVCAR-5 ovarian 99% | OVCAR-4 ovarian 99.8% | SK-OV-3 ovarian 109% | IGROV1 ovarian 96.5% | OVCAR-3 ovarian 115% | HS 578T breast 94.4% | NCI/ADR-RES ovarian 102% | T-47D breast 98.3% | BT-549 breast 99% | MDA-MB-435 melanoma 100% | SW-620 colon 95.1% | MCF7 breast 95.8% | HCT-116 colon 102% | HCC-2998 colon 102%

NC(=O)c1cc(I)ccc1NC(=O)/C=C/c1ccccc1
inactive: OVCAR-8 ovarian 31% | OVCAR-5 ovarian 42.4% | OVCAR-4 ovarian 44.6% | SK-OV-3 ovarian 69.8% | T-47D breast 122% | BT-549 breast 61.5%
active: SR leukemia 1.87% | RPMI-8226 leukemia -5.89% | IGROV1 ovarian -52.7% | OVCAR-3 ovarian -63.3% | HS 578T breast -12.8% | NCI/ADR-RES ovarian -37.1% | MDA-MB-435 melanoma -30.5% | SW-620 colon 9.63% | MCF7 breast 2.18% | HCT-116 colon 8.52% | HCC-2998 colon -62.3%

Cc1ccc(Nc2cc(N)nc(N)n2)cc1Cl
inactive: SR leukemia 108% | RPMI-8226 leukemia 81.6% | OVCAR-8 ovarian 94.5% | OVCAR-5 ovarian 94.6% | OVCAR-4 ovarian 90.3% | SK-OV-3 ovarian 93.8% | IGROV1 ovarian 91% | OVCAR-3 ovarian 96.7% | HS 578T breast 98.3% | NCI/ADR-RES ovarian 97% | T-47D breast 76.6% | BT-549 breast 101% | MDA-MB-435 melanoma 98.9% | SW-620 colon 112% | MCF7 breast 74.7% | HCT-116 colon 81% | HCC-2998 colon 100%

Cc1cn(-c2cc(NC(=O)c3cccc(C#Cc4cccc5[nH]nc(N)c45)c3)cc(C(F)(F)F)c2)cn1
inactive: SR leukemia 28.3% | RPMI-8226 leukemia 13.8% | OVCAR-8 ovarian 28.5% | OVCAR-5 ovarian 28.8% | OVCAR-4 ovarian 45.6% | SK-OV-3 ovarian 99.4% | IGROV1 ovarian 15.4% | OVCAR-3 ovarian 75.3% | HS 578T breast 31.4% | NCI/ADR-RES ovarian 67.1% | T-47D breast 39.2% | BT-549 breast 30.3% | MDA-MB-435 melanoma 36.1% | SW-620 colon 44.1% | MCF7 breast 34.2% | HCT-116 colon 23.5% | HCC-2998 colon 39.1%

Oc1c(Br)cc(Br)c2ccc(Cn3cc(-c4ccccc4C(F)(F)F)nn3)nc12
inactive: RPMI-8226 leukemia 45.4% | OVCAR-8 ovarian 92.9% | OVCAR-5 ovarian 100% | OVCAR-4 ovarian 79.4% | SK-OV-3 ovarian 116% | IGROV1 ovarian 107% | OVCAR-3 ovarian 51.5% | HS 578T breast 105% | NCI/ADR-RES ovarian 105% | T-47D breast 83.8% | BT-549 breast 107% | MDA-MB-435 melanoma 93.1% | SW-620 colon 73.5% | MCF7 breast 71.5% | HCT-116 colon 49.1% | HCC-2998 colon 110%
active: SR leukemia 2.33%
